Bioassay records deposited in PubChem BioAssay by several laboratories.
14-3-3 Bad inh = disrupts binding of bovine 14-3-3 zeta to phospho-Bad peptide | P63103 | TR-FRET 14-3-3zeta/Dy647-pBad peptide displacement, 1 h | inhibition, % at 21.7 µM | actives 0.71% (n = 220,000) | AID 781;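 active = inhibition above about 70%, limit read from the data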
Target sequence (P63103 whole entry, looked up): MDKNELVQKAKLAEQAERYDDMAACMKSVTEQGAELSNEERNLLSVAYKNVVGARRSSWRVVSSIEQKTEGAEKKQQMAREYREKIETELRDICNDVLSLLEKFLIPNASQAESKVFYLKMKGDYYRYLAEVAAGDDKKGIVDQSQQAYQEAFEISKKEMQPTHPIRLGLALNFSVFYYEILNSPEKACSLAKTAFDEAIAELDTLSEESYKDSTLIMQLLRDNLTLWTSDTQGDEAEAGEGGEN
eIF4E-4G inh = eIF4E/eIF4G interaction inhibition in translation initiation. P63073+Q04637. actives 0.37% (n = 220,000). TR-FRET eIF4E-eIF4GI(517-606) binding, 2 h. inhibition, % at 21.7 µM. AID 782
Mcl1-Bid inh = disrupts binding of human Mcl-1 to Bid peptide. TR-FRET Mcl-1/Bid-Dy647 peptide binding, 1536-well. inhibition, % at 21.7 µM. Q07820. actives 0.97% (n = 220,000);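 active = compounds that cut the binding signal by more than half at the single screening dose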;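 also: His-tagged Mcl-1 with europium anti-His antibody binding Bid BH3 peptide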
Target sequence (Q07820 whole entry, looked up): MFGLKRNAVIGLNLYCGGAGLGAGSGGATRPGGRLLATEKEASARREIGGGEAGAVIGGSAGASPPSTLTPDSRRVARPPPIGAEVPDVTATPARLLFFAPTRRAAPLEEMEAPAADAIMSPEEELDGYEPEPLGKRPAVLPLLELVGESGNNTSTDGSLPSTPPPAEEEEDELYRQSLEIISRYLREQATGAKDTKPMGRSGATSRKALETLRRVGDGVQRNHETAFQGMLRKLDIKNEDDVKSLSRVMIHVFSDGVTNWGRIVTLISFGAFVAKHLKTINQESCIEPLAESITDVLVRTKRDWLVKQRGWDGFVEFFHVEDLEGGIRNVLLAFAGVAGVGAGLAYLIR
Mcl1-Noxa inh = disrupts binding of human Mcl-1 to Noxa peptide; inhibition, % at 21.7 µM; actives 1.5% (n = 220,000); TR-FRET Mcl-1/Noxa peptide binding, 2 h; Q07820; AID 1022;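 active = compounds that cut the protein-peptide binding signal by more than 50% relative to plate controls in a single-dose test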;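 also: His-tagged Mcl-1 with rhodamine Noxa BH3 peptide and terbium anti-His antibody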
Bim-Mcl-1 = human Bim-Mcl-1 interaction inhibition. AID 1009. Bead-based flow cytometry, Bim peptide-Mcl-1 binding. Q07820. actives 0.1% (n = 190,000). inhibition, % at 10 µM; in the data active = inhibition above about 40%
p47phox inh = blocks human p47phox regulatory protein of NADPH oxidases; inhibition, % at 24.7 µM; actives 0.53% (n = 220,000); p47phox/p22phox peptide binding, fluorescence polarization, 2 h
Of the large screens only hits and unclear results are named; the others gave an inactive call; [ ] = remark or other dose. Hits are enriched below; roughly 3.4% of the tested compounds scored in any of these assays.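 The calls were made as follows, unless noted: active = inhibition above about 30% (limit read from the data); inactive = the rest.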

O=C1CSC(c2ccncc2)N1Cc1ccccc1 (stereo not given)	Mcl1-Bid inh 93
CCN1CCN(c2nc(-c3cccnc3)nc3ccccc23)CC1	Mcl1-Noxa inh 66
O=C(c1cccnc1)N1CCN(C/C=C/c2ccccc2)CC1	none
Cc1cc(C)nc(NCC(O)CNc2ccccc2C)n1 (stereo not given)	none
CSc1nsc(SCC(=O)N2CCc3ccccc32)n1	eIF4E-4G inh 38
O=C(N/N=C/c1c[nH]c2ccccc12)C1COc2ccccc2O1 (stereo not given)	14-3-3 Bad inh 82[fluorescence artefact?], eIF4E-4G inh 48
Cn1c(=O)n(C)c2cc(S(=O)(=O)N3CCOCC3)ccc21	none
O=c1cc(CSc2nnc(COc3cccc4ccccc34)o2)c2ccccc2[nH]1	none (no result: Bim-Mcl-1)
O=C(NCc1cccnc1)c1cc(-c2cccs2)on1	p47phox inh 138
O=C(Nc1ccc(N2CCOCC2)cc1)C1CCCN(S(=O)(=O)c2ccccc2)C1 (stereo not given)	none
N#Cc1cnc(NOCc2ccc(Cl)cc2)nc1	none
Cc1nn(-c2ccccc2[N+](=O)[O-])c(=O)c2ccccc12	none (no result: p47phox inh)
Cc1ccc(NC(=O)CCn2cccc2)cc1C	Mcl1-Bid inh 60
COc1cc(OC)c(OC)cc1CN1CCCC(C(=O)N2CCCCC2)C1 (stereo not given)	Mcl1-Bid inh 53
O=C(C[n+]1cccc(CO)c1)Nc1nc2ccccc2s1	none
Cc1cc(C)nc(/N=c2/ssnc2Cl)c1	none
Cc1nnc(N/N=C/c2ccco2)n1N	none
O=C(C1CCC1)N1CCN(Cc2ccccc2)CC1	none
CCc1ccccc1NC(=O)C1CC(c2ccc(F)cc2)=NO1 (stereo not given)	p47phox inh 33
O=C(Nc1ccc(NC(=O)c2ccccc2O)cc1)Nc1ccc(F)cc1F	none (no result: Bim-Mcl-1)
N#C/C(=C\c1ccc(-c2ccc(F)cc2)o1)C(=O)Nc1nc(-c2cccs2)cs1	Mcl1-Noxa inh 57
COc1cc(C(=O)NCC(C)C)cc(OC)c1OC	none
COc1ccccc1NC(=O)Cn1nnc(-c2ccccc2NC(=O)c2cccs2)n1	none
C=CCn1c(SCc2ccc(C#N)cc2)nnc1-c1ccccc1	none
COc1cccc(-c2cc(C(=O)Nc3cnn(Cc4ccc(F)cc4)c3)no2)c1	none
O=C(CSc1nc(Cc2ccccc2)nc2ccccc12)Nc1ccc2c(c1)OCCO2	Mcl1-Bid inh 58
Clc1ccc2nncn2n1	none
CC(C(=O)NC1CCCC1)N(Cc1ccco1)C(=O)c1snc(C(=O)NC2CCCC2)c1N (stereo not given)	Mcl1-Noxa inh 90.3
N/C(=N\c1nc(CSc2ccccn2)cc(=O)[nH]1)Nc1ccc(Cl)cc1Cl	none (no result: Bim-Mcl-1)
O=C(O)c1ccc(-c2ccc(/C=C3\NC(=O)N(Cc4ccc(Cl)cc4)C3=O)o2)cc1Cl	Mcl1-Noxa inh 56
COc1cc(/C=C2\SC(=S)N(CC(=O)Nc3cccnc3)C2=O)cc(OC)c1OC	none
CC1=CC(=O)C=C(C)C1=NOc1ccc([N+](=O)[O-])cc1	14-3-3 Bad inh 74
COc1cc(N=c2ssnc2Cl)c(OC)cc1Cl	eIF4E-4G inh 73[fluorescence artefact?]
COc1ccc(OC)c(-n2c(=S)[nH]c3cc(C(=O)N4CCN(c5ccccc5)CC4)ccc3c2=O)c1	Bim-Mcl-1 48
CC(C)=CCN1CCNC(=O)C1CC(=O)NCc1nc(C)c(C)s1 (stereo not given)	none
CCOC(=O)C1(Cc2cccc(OC)c2)CCN(Cc2ccccc2)CC1	none
CCOC(=O)c1c(NC(=O)c2cc(-c3cccc(O)c3)on2)sc(C(C)=O)c1C	Mcl1-Noxa inh 63
COc1cc(C(=O)Nc2cc(-c3nc4cc(C)ccc4o3)ccc2C)cc(OC)c1OC	14-3-3 Bad inh 78.6
CCCC1(CCC)NC(=O)NC1=O	none
Cc1ccc(C)c(NC(=O)CN(C)S(=O)(=O)c2cccc3cccnc23)c1	none (no result: Bim-Mcl-1)
O=c1c2ccccc2nc2c3ccccc3cnn12	14-3-3 Bad inh 80
COc1ccc(NS(=O)(=O)c2ccc(O)c(NC(=O)c3cc4c(C)nn(-c5ccc(F)cc5)c4s3)c2)cc1	Mcl1-Noxa inh 65.3
COc1cc(NC(=O)c2cc(C)nc3ccccc23)cc(OC)c1OC	none
Cc1nnc(NC(=O)c2sc3nc(-c4cccs4)cc(C(F)(F)F)c3c2N)s1	Mcl1-Noxa inh 97.9
Cc1ccc(S(=O)(=O)N2CCN(c3ccccn3)CC2)cc1	none (no result: Bim-Mcl-1)
COc1ccc(OC)c(C2C(C#N)=C(N)Oc3cc(N)ccc32)c1 (stereo not given)	none
O=C(NC(c1ccc(Cl)cc1)c1cc(Cl)c2cccnc2c1O)c1cccnc1 (stereo not given)	p47phox inh 31.7
CS(=O)(=O)N(CC(=O)NC1CCCCC1)Cc1ccc(F)cc1	none
C=CCn1c(SCc2ccc(C#N)cc2)nnc1-c1cccc(OC)c1	Mcl1-Bid inh 94.6
O=C1c2ccc(Br)cc2C(=O)N1c1ccc(Cc2ccncc2)cc1	none
O=C(OC1CCc2ccccc2C1=O)c1ccccc1O (stereo not given)	Mcl1-Bid inh 54
Cc1ccc2nc(-c3ccc(NC(=O)CSc4nc(N)cc(=O)[nH]4)cc3)sc2c1	Mcl1-Bid inh 53 (no result: Bim-Mcl-1)
CCc1cc(C(c2ccc(F)cc2)N2CCOCC2)c(NC(=O)c2ccccc2)s1 (stereo not given)	Mcl1-Bid inh 68
O=C(Nc1nc(-c2ccc(Cl)s2)cs1)c1ccccc1	none
CCN(CC)CCN1C(=O)C(=O)/C(=C(/O)c2ccc(C)cc2)C1c1cccnc1 (stereo not given)	eIF4E-4G inh 97 (no result: Bim-Mcl-1)
O=C1CN(Cc2cc(=O)oc3cc4c(cc23)CCC4)CCN1	none
O=C(c1ccco1)N1CCN(C(=O)c2cc(-c3ccccn3)nc3ccc(Cl)cc23)CC1	Mcl1-Noxa inh 64
CCOc1cc(N2CCOCC2)c(OCC)cc1NC(=O)c1cc(-c2ccco2)nc2ccccc12	Mcl1-Bid inh 78.4, p47phox inh 30.2
COc1cccc(Nc2ncc(C#N)c(N)n2)c1	none (no result: Bim-Mcl-1)
CCOC(=O)C1=C(C)NC(SC)=C(C#N)C1CC(C)C (stereo not given)	eIF4E-4G inh 44 (no result: Bim-Mcl-1)
CCC(C)[C@H](NC(=O)Nc1ccccc1F)C(=O)O (stereo not given in full)	Mcl1-Bid inh 85 (no result: Bim-Mcl-1)
N#CC1=C(N)N(c2ccc(F)cc2)C2=C(C1c1ccc(O)cc1)S(=O)(=O)CC2 (stereo not given)	Mcl1-Noxa inh 90
CCOC(=O)c1cnn(C(=O)c2ccccc2)c1N	eIF4E-4G inh 45[fluorescence artefact?]
CCN(CC)CCCC(C)NC(=O)c1cccc(S(=O)(=O)N2CCc3ccccc32)c1 (stereo not given)	none
O=C(COC(=O)c1ccc(-c2ccc([N+](=O)[O-])cc2)o1)NC(=O)NC1CCCCC1	none
N#CC1CC(c2ccccc2)Nc2cc(Cl)ccc2N1 (stereo not given)	none (no result: Bim-Mcl-1)
